# Compounds with a hit are over-represented: about 11% of the library has one in this group of screens.
# IMPase Li cell: qHTS Assay for Identifying the Cell-Membrane Permeable IMPase Inhibitors: Potentiation with Lithium | Potency, µM (series often up to 59.4 µM), inactives show top-dose activity, negative = IMPase inhibition, most hits filed as inhibitors | CHO-M1 cells, IP1 TR-FRET (IP-One), carbachol + lithium | actives 0.35% (n = 210,000) | AID 1457, 2008; active means well fitted curve in the direction sought with a large enough effect; inconclusive means small, poorly fitted or top-dose-only effect, or another doubt; inactive means no such curve, though single readings can be large; an effect the other way counts as inactive or inconclusive;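 further: IP1 builds up when IMPase is blocked and the TR-FRET signal falls; potency means the concentration at half of the fitted maximal effect; plate controls were basal vehicle for no effect and high inhibitor control for full effect; nearly all actives have a fitted effect of over 50% in size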
#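 Concentration–response in CHO-M1 cells, lithium-potentiated; 30 min at 37C. IP1 detected by competitive TR-FRET after 10 min lysis at RT. Hill-fitted AC50.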
# IMPase inh: qHTS Assay for Identifying the Cell-Membrane Permeable IMPase Inhibitors. Inositol monophosphatase 1 (Rattus norvegicus), P97697. CHO-M1 cells, IP1 accumulation, HTRF TR-FRET ratio. inhibition (IP1 accumulation), % at 46.1 µM. 120,000 tested, under 10 active; active means well fitted curve in the direction sought with a large enough effect in the signal ratio, not every such curve was filed as active; inconclusive means small, poorly fitted or top-dose-only effect, or a change in a side signal; inactive means no such curve, though single readings can be large or run the other way; the % refers to the signal ratio;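 further: cells stimulated with carbachol in lithium chloride buffer; plate controls were DMSO basal wells for no effect and reference inhibitor wells for full effect; higher means more IMPase inhibition seen as more IP1 and lower FRET ratio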
#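 Carbachol-driven Gq signalling in CHO-M1 cells (2000/well) generates IP1. Compounds that block IMPase raise IP1 and so reduce the FRET signal from Eu-anti-IP1 and d2-IP1 after a 10 min room-temperature lysis.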
# HPGD block: qHTS Assay for Inhibitors of HPGD (15-Hydroxyprostaglandin Dehydrogenase); 15-hydroxyprostaglandin dehydrogenase [NAD(+)] (Homo sapiens), P15428; purified HPGD, NADH fluorescence kinetic, PGE2 substrate; Potency, µM, inactives show top-dose activity change, negative = inhibition, actives largely listed as inhibitors; actives 4.3% (n = 150,000); AID 894, 2007; further: potency means the concentration at half of the fitted maximal effect
# Target sequence (P15428 whole entry, looked up): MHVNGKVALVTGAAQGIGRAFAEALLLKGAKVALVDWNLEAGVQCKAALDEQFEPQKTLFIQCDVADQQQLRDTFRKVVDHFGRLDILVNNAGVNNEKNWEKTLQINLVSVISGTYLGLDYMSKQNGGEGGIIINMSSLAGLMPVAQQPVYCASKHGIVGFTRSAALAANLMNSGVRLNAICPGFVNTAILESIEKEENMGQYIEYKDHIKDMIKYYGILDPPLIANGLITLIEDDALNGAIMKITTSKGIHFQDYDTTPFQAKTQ
#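 20 nM HPGD preincubated 15 min at room temperature with compound in 50 mM Tris-HCl pH 8, 0.01% Tween 20. Started with 1 mM NAD+ and 30 uM prostaglandin E2; NADH fluorescence (360/450 nm) read 5 times over 30-s intervals, last minus first.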
# 12-hLO inh: qHTS Assay for Inhibitors of 12-hLO (12-human lipoxygenase); purified 12-hLO, xylenol orange hydroperoxide absorbance; actives 0.12% (n = 150,000); Polyunsaturated fatty acid lipoxygenase ALOX12 (Homo sapiens), P18054; AID 1452, 2008; Potency, µM (titrated, usually from 57.1 µM), for inactives: top-dose activity change, negative = inhibition, most hits filed as inhibitors; active means well fitted curve in the direction sought with a large enough effect; inconclusive means small, poorly fitted or top-dose-only effect, or another doubt; inactive means no such curve, though single readings can be large; an effect the other way counts as inactive or inconclusive; further: potency means the concentration at half of the fitted maximal effect; nearly all actives have a fitted effect of over 55% in size
#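 Hydroperoxide output read as Fe(III)-xylenol orange absorbance, 573-to-405 nm ratio, after 30 min reaction with 40 uM arachidonic acid. Enzyme: 150 nM purified human 12hLO, 15 min compound preincubation; 25 mM Hepes pH 7.0, room temperature.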
# ALDH1A1 inh: qHTS Assay for Inhibitors of Aldehyde Dehydrogenase 1 (ALDH1A1); actives 7.3% (n = 220,000); Aldehyde dehydrogenase 1A1 (Homo sapiens), P00352; Potency, µM (highest dose often 75.3 µM), without a hit: top-dose activity, negative = inhibition, hits mostly inhibitors; AID 1030, 2008; Purified ALDH1A1, NADH fluorescence, propionaldehyde substrate;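 further: potency means the concentration at half of the fitted maximal effect; plate controls were no enzyme wells and a reference inhibitor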
# Target sequence (P00352 whole entry, looked up): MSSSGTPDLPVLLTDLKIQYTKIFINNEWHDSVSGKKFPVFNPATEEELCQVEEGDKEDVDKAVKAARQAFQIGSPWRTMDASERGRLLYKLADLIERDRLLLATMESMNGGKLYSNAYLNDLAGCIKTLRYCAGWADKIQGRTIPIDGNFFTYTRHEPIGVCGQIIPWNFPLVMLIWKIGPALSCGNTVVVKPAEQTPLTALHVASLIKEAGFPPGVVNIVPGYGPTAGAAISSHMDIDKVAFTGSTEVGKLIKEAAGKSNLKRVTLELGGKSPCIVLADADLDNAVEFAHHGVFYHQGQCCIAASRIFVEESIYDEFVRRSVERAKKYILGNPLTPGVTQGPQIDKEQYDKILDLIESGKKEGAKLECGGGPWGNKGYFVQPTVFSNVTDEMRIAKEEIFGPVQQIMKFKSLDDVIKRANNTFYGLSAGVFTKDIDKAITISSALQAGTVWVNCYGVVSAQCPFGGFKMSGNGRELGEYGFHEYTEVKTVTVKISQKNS
# PNC assembly inh: High Content Assay for Compounds that inhibit the Assembly of the Perinucleolar Compartment. actives 3.1% (n = 140,000). PC3M PTB-GFP, PNC prevalence imaging, 16 h; stronger effect = lower value. activity change (PNC), negative = inhibition, % at 10 µM;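 active means readout at or below -70, meaning at least 70% loss of cells showing the perinucleolar compartment, a nuclear body marking cancer cells; inconclusive means readout between -30 and a set limit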;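 further: plate controls were DMSO wells for no effect and camptothecin positive control wells for full effect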
#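 Read-out is percentage of cells bearing a perinucleolar compartment, from automated 20x imaging of fixed, Hoechst-stained PC3M PTB-GFP cells. Cells were seeded 4 h, then exposed 16 h to compound (23 nl of library stock) in duplicate plates.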
# * hit, by the source's call; ? = inconclusive; / = not tested or not shown; ! = not active in a repeat; [ ] = dose if it differs, or a comment. Unless noted, the call rests on the fitted dose curve; in most records, active means well fitted inhibition curve with a large enough effect (not every such curve was filed as active); inconclusive means small, poorly fitted or top-dose-only effect, or another doubt; inactive means no such curve, though single readings can be large or run the other way. Unless noted, on the % scale 0 is the no-effect control and ±100 the full control effect.
SMILES,IMPase Li cell,IMPase inh,HPGD block,12-hLO inh,ALDH1A1 inh,PNC assembly inh
COc1ccccc1N(CC(=O)Nc1cc(C)on1)S(=O)(=O)c1ccc(Cl)cc1,35%[38.3 µM],1,14µM*,-3%,1%,-13
Clc1ccc(Cn2ncc3c(NCc4ccccc4)ncnc32)c(Cl)c1,12%,/,20µM*,-1%,?,-3
CCC(CC)COC(=O)C(C#N)c1nc2ccccc2nc1N1CCOCC1 (stereo not given),-6%[38.3 µM],7,-28%,-15%,10µM*,?
COCCNCCCCOc1ccc(C)cc1[N+](=O)[O-],2%,/,-8%,-3%,2.8µM*,?
O=C(NCCc1ccccc1)c1c(F)cccc1F,-6%,/,/,/,2%,/
COc1cccc(Nc2ncc3ncc(=O)n(CCc4ccccc4)c3n2)c1,2%,/,/,/,9%,/
CCOC(=O)c1c(C)[nH]c(C)c1C(=O)CSc1nnc(-c2ccco2)n1Cc1ccccc1,46%[38.3 µM],17,-7%,-3%,16µM*,34
CS(=O)(=O)N(CC(=O)NCCSC1CCCCC1)c1ccc2c(c1)OCO2,22%[38.3 µM],11,-9%,-3%,?,38
N#Cc1cccc(-c2nc(N3CCNCC3)c3ccccc3n2)c1,0%,/,-12%,3%,-2%,/
COc1ccccc1CNC(=O)Cn1cccc1,-16%[38.3 µM],-2,16µM*,-4%,5%,?
Cc1cc(S(=O)(=O)N2CCCC2)ccc1OCC(=O)N1CCC(C(N)=O)CC1,-7%,/,/,/,?,/
Brc1ccc(-c2nc(-c3ccccn3)no2)o1,6%[38.3 µM],12,-4%,-9%,1%,38
CSc1nnc(C)c(/C=C/Nc2ccc(F)cc2)n1,7%[38.3 µM],1,-15%,-4%,-7%,28
CCc1ccc(C(=O)NC(=S)Nc2ccc(N3CCOCC3)cc2)cc1,17%,/,/,/,11µM*,/
Cc1ccccc1OCC1CN(CN2CCOCC2)C(=O)O1 (stereo not given),2%[38.3 µM],1,-1%,3%,3%,-87*
Cc1ccc2nc(C3CCN(C(=O)c4ccco4)CC3)[nH]c2c1,6%[38.3 µM],-5,-5%,-2%,-1%,-23
N/C(=N\OC(=O)C(c1ccccc1)c1ccccc1)c1ccccn1,7%,/,-12%,-3%,?,?
O=C(C1CCC(CNc2c(N3CCOCC3)c(=O)c2=O)CC1)N1CCN(c2ccccc2)CC1 (stereo not given),0%,1,-18%,-2%,4%,30
Clc1ccccc1-c1nnn(Cc2ccc(-c3nn[nH]n3)cc2)n1,16%[38.3 µM],4,13µM*,-4%,16µM*,17
O=c1c(O)cc(C2Oc3cc(O)cc(O)c3CC2O)cc2c(C3Oc4cc(O)cc(O)c4CC3O)cc(O)c(O)c12 (stereo not given),-1%,/,13µM*,-10%,-15%,/
CCc1ccc(C2NC(=S)NC3=C2C(=O)CCC3)cc1 (stereo not given),6%,-2,-4%,-3%,?,10
Cc1ccc(C(=O)Cn2c3c(sc2=N)CCCC3)cc1,28%,7,-19%,-19%,?,/
CN1CC[C@@]2(CCCN(C(=O)c3cccn3C)C2)C1,-5%,/,-1%,-3%,7%,/
CC(SCC(=O)Nc1ccc(S(=O)(=O)N2CCCCC2)cc1)C(=O)O (stereo not given),-19%[38.3 µM],3,-2%,-3%,28µM*,-7
O=C(c1ccc2c(c1)OCO2)N1CCN(c2ccc(Cl)cc2)CC1,7%[38.3 µM],6,-15%,-23%,?,-14
SMILES,IMPase Li cell,IMPase inh,HPGD block,12-hLO inh,ALDH1A1 inh,PNC assembly inh
O=C(Cc1ncc(C(F)(F)F)cc1Cl)NCCc1ccccn1,-1%,/,/,/,10%,/
CCN(CC)C(=O)c1sc(N)c(C#N)c1C,0%[38.3 µM],0,-13%,-3%,?,-95*
CCC1=C2CC[C@H]3C(=O)N(CC(=O)OC)C(=O)[C@H]3[C@H]2[C@@]2(Cc3ccccc3)C(=NCCc3c[nH]c4ccccc34)OC(=O)N2C1=O,-3%,/,-1%,-3%,-7%,/
O=C(O)Cc1cn(Cc2ccc(F)cc2)c2ccccc12,0%,/,/,/,-5%,/
CCOC(=O)c1cc(C(C)(C)C)oc1CNC(=O)c1c(C)oc2c1CCCC2,11%,43,-23%,-12%,18µM*,280
C=CCNC(=O)NC(=O)COC(=O)CNS(=O)(=O)c1ccc(F)c(F)c1F,-14%,/,/,/,-1%,/
Cc1cccc(NC(c2cccc(Cl)c2)c2ccc3cccnc3c2O)n1 (stereo not given),/,7,/,/,/,/
CSC1=NC(C)(C)C=C(/C=C/c2ccc(Cl)cc2)N1,18%,/,/,/,20µM*,/
O=C(Nc1ccc(NC(=O)c2ccco2)nc1)c1ccccn1,?,?,-24%,0%,14µM*,-24
Cc1ccc(S(=O)(=O)c2nc(-c3cccc(C)c3)oc2N2CCCCC2)cc1,/,-4,/,/,/,/
c1ccc2c(N3CCOCC3)nc(-c3ccoc3)nc2c1,14%,/,/,/,?,/
O=C(CN1CCc2ccccc21)Nc1ccc2c(c1)OCO2,25%[38.3 µM],8,-7%,-7%,13µM*,17
Cc1ccc(-c2cc(=O)c3cc(Cl)ccc3[nH]2)cc1,-23%,/,-11%,-2%[0.00818 µM],-1%[120 µM],/
COc1ccc(-c2coc3cc(OC(C)=O)cc(OC(C)=O)c3c2=O)cc1,-15%,/,-29%,0%,69%,/
c1ccc(CCc2nn3c(C4COc5ccccc5O4)nnc3s2)cc1 (stereo not given),26%[38.3 µM],8,10µM*,3%,10µM*,-7
Cc1ccc2cc(C(c3nnnn3C3CCCC3)N(Cc3ccccc3)Cc3ccco3)c(=O)[nH]c2c1 (stereo not given),8%[38.3 µM],4,?,-9%,?,-30
O=C(O)c1cc(=O)c2ccc(Cl)cc2[nH]1,25%,2,28µM*!,-7%,-2%,/
CN(C)c1ccc(/C=C(/C(=O)c2ccc(Cl)cc2Cl)n2cncn2)cc1,3%,6,-21%,-6%,1.1µM*,27

# Screening data deposited in PubChem BioAssay by National Center for Advancing Translational Sciences (NCATS).
